KB-3-1 cytotox: qHTS assay for MDR1-selective chemotherapeutics: Primary screen using the parental adenocarcinoma cell KB-3-1. KB-3-1 viability, CellTiter-Glo ATP luminescence, 72 h. 400,000 compounds, 1.4% hits. Potency, µM (highest dose often 46.1 µM), most hits filed as cytotoxic; note: potency is the fitted concentration of half-maximal effect; % is set by controls: 0 for no effect and ±100 for the full control effect; nearly all actives have a fitted effect of over 60% in size
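Here the drug-naive KB-3-1 line serves as comparator for MDR sub-line selectivity; cells received compound titrations, 72 h at 37 °C, then CellTiter-Glo readout.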
MCF10A rereplic: A quantitative high throughput screen for small molecules that induce DNA re-replication in MCF 10a normal breast cells; 350,000 compounds, 2.9% hits; MCF 10A DNA re-replication, Hoechst nuclear intensity, 48 h; Potency, µM (top dose mostly 46.1 µM), without a hit: at the highest dose activity, positive = re-replication, usual class: activators; note: potency is the fitted concentration of half-maximal effect; % of control where 0% means no effect; nearly all actives have a fitted effect of over 50% in size
KB-V1 MDR tox: qHTS assay for MDR1-selective chemotherapeutics: Primary screen using the drug-selected MDR subline cells KB-V1 | KB-V1 MDR cells viability, CellTiter-Glo, 72 h | Potency, µM (highest dose often 46.1 µM), most hits filed as cytotoxic | 400,000 compounds, 3.4% hits; note: potency is the fitted concentration of half-maximal effect; % is set by controls: 0 for no effect and ±100 for the full control effect; nearly all actives have a fitted effect of over 60% in size
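KB-V1 MDR subline cells in DMEM (phenol-red free, 10% FBS) exposed to compounds in qHTS concentration series for 72 h at 37 degrees C. Viability read by CellTiter-Glo luminescence; concentration-effect curves fitted after normalization and correction.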
IL-1B inflam inh: qHTS for Inhibitors of Inflammasome Signaling: IL-1-beta AlphaLISA Primary Screen; 360,000 compounds, 4.7% hits; activity change, % at 57.5 µM; THP-1 LPS/ATP IL-1B secretion, AlphaLISA, 16 h; active compounds read low; in the data active = activity change below about -50%; inconclusive = mostly about -30% to -49%; note: % is set by controls: 0 for no effect and ±100 for the full control effect
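Secreted IL-1B measured by AlphaLISA bead assay after 16 h compound exposure of THP-1 cells; compounds (final up to 57.5 uM) added 1 h before LPS (250 ng/mL) and ATP (1.25 mM) stimulation; lower signal means less secretion.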
SW480 rerep: A quantitative high throughput screen for small molecules that induce DNA re-replication in SW480 colon adenocarcinoma cells; SW480 DNA re-replication, Hoechst DNA content imaging, 48 h; Potency, µM (series often up to 46.1 µM), inactives show at the highest dose re-replication activation, most hits filed as activators; 340,000 compounds, 1.8% hits; AID 624297, 2012; note: potency is the fitted concentration of half-maximal effect; % of control where 0% means no effect; nearly all actives have a fitted effect of over 55% in size
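250 cells/well; 23 nL cpd via pin tool; 48 hr, 37 C, 5% CO2; Hoechst 40 min; imager read of total nuclear intensity, ex 405/em 500-530 nm.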
Starred values were filed as active, the others as inactive; i = inactive; ? = inconclusive; / = not tested or not shown; [ ] = remark or other dose. Sampled rows, rich in hits. Any-hit rate of the full collection: about 9.9%. Unless noted, calls come from the whole dose curve; as a rule, active = well fitted curve in the direction sought with a large enough effect; inconclusive = small, poorly fitted or top-dose-only effect, or another doubt; inactive = no such curve, though single readings can be large; an effect the other way counts as inactive or inconclusive.

SMILES	KB-3-1 cytotox	MCF10A rereplic	KB-V1 MDR tox	IL-1B inflam inh	SW480 rerep
O=C(COc1ccc(F)cc1)Nc1nnc(S(=O)(=O)N2CCCC2)s1	i	16%	i	-4	-12%
CCCC(=O)Nc1nc(C)c(-c2csc(Nc3ccccc3OC)n2)s1	i	9%	i	-9	-2%
Fc1ccc(COc2ccc(Br)cc2CNCC2CCCO2)cc1 (stereo not given)	i	?	i	-74*	62%
COCc1nnc(NC(C)=O)s1	i	6%	i	-1	-3%
COc1ccc(C(=O)N/N=C(\c2ccccc2)c2ccccn2)cc1	i	?	0.65µM*	-23	?
O=C(O)c1ccccc1OC1=NS(=O)(=O)c2ccccc21	?	/	i	/	/
N=C1C(c2nc3ccccc3[nH]2)=C(O)CN1c1ccccc1	23µM*	?	?	78	?
O=C(Nc1ccc2c(c1)OCO2)c1cc(-c2ccncc2)nc2ccccc12	?	18µM*	?	6	?
COc1ccccc1CN(C)C(=O)COC(=O)c1cc(C)oc1C	i	5%	i	-18	-114%
CCN(C[C@H]1N[C@@](C)(C(=O)OC)[C@H]2C(=O)N(Cc3ccccc3)C(=O)[C@@H]12)C(=O)Nc1ccc(F)cc1	i	-5%	i	8	0%
COc1cccc(NC(=O)CN(C)C(=O)c2cc(-c3ccc(C)o3)nc3ccccc23)c1	i	10%	i	-1	14%
O=S(=O)(c1ccc(Cl)c(Cl)c1)c1snnc1-c1ccccc1	5.2µM*	4.6µM*	?	-116*	1.3µM*
OCCC1CN(C2CCC2)CCN1Cc1ccc(F)c(F)c1 (stereo not given)	i	1%	i	-16	5%[9.22 µM]
COC(=O)CNC(=O)c1sc2ncn(CC(=O)Nc3ccc(C)c(Cl)c3)c(=O)c2c1C	i	4%	i	-81*	-7%
COc1cc(C(=O)NCC(c2ccco2)N2CCCC2)ccc1OCc1ccc(Cl)cc1Cl (stereo not given)	i	18µM*	?	?	?
Cc1ccc(/C=C/C(=O)NCC2COc3ccccc3O2)o1 (stereo not given)	i	?	i	-53*	-3%
Cc1ccc(C(=O)N2CCN(S(=O)(=O)N3CCCCC3)CC2)cc1	i	-8%	?	i	-12%
COc1ccc(NCc2ccc(OC)c(Cn3ccnc3)c2)c(OC)c1	i	2%	?	-69*	-4%
CC(C)C(=O)N1CCN(S(=O)(=O)c2ccc3ccccc3c2)CC1	i	1%	i	-2	2.9µM*
COC(=O)[C@@]12C[C@@H](CC(=O)NCCC(C)C)C(=O)N(Cc3ccc4c(c3)OCO4)C1=CCC(C)(C)C2	i	/	?	-55*	/
O=C(/C=C/c1ccc([N+](=O)[O-])cc1)Nc1cccc(S(=O)(=O)NC2=NCCCCC2)c1	i	10%	18µM*	?	1%
CCC(C)(C)C1CCC2(CC1)NC(=O)N(CC(=O)NCCOc1ccccc1)C2=O (stereo not given)	?	1%	?	-19	-14%
Nc1nonc1-c1nc2ccccc2n1CC(=O)N/N=C/c1ccc(-c2cccc(C(=O)O)c2)o1	i	-1%	i	10	-16%
Cc1cccc(N/C(N)=N/c2nc(C)c(Cc3ccccc3)c(=O)[nH]2)c1	21µM*	18%	i	11	-1%
CCOc1cc(CN2CCSCC2)ccc1O	i	0%	i	-2	-13%
SMILES	KB-3-1 cytotox	MCF10A rereplic	KB-V1 MDR tox	IL-1B inflam inh	SW480 rerep
CC1(C)CC(=O)C(C=NCCN2CCN(CCCCS(=O)(=O)O)CC2)=C(O)C1	i	0%	i	11	-2%
Cn1c(C(=O)N2CCN(c3ccc([N+](=O)[O-])cc3)CC2)cc2c(=O)[nH]c3ccccc3c21	i	?	i	-54*	8%
Brc1ccc2c(c1)C(c1ccc(N3CCOCC3)cc1)=NNC(c1cccs1)=N2	i	13%	i	-28	2%
O=[N+]([O-])c1cccc(C2(O)COc3ccccc3O2)c1 (stereo not given)	i	1%	i	-1	-3%
O=C(Nc1ccc(Cl)cc1)Nc1nnc(CSCc2ccccc2Cl)s1	?	123%	i	11	3%
Cc1ccc(CN2CC(N3CCN(C)CC3)CS2(=O)=O)cc1 (stereo not given)	i	/	i	-1	/
CCCCc1ccc(N/C(N)=N/c2nc(C)cc(C)n2)cc1	?	?	6.5µM*	/	?
Cc1cccn2c(=O)c3cc(C(=O)NCC4CCCO4)c(=N)n(C4CCCC4)c3nc12 (stereo not given)	i	?	i	0	18µM*
O=C(CSc1nnnn1-c1ccccc1)N1CCc2ccccc21	i	2%	i	18	4%
CCCC(=O)N1CCCC1(C)C(=O)NCc1ccc(F)cc1Cl (stereo not given)	i	/	i	-7	/
Cc1c(C(=O)OCC(C)C)[nH]c2c1C(=O)CC(c1ccco1)C2 (stereo not given)	i	18µM*	?	55	0.52µM*
CCCCNC(=O)c1sc2nc(C)cc(COC)c2c1-n1cccc1	i	0%	5.2µM*	0	-4%
CC[C@H](C)[C@@H]1OC(=O)[C@@H](C)[C@@H](CC)NC(=O)[C@H](C)N(C)C(=O)C(C)(C)C(=O)C(C)NC(=O)[C@H](Cc2ccccc2)N(C)C(=O)[C@H](C(C)C)N(C)C(=O)CNC(=O)[C@H](CC(C)C)N(C)C(=O)CNC1=O (stereo not given in full)	1.2µM*	/	i	-29	/
Cc1nn(-c2ccccn2)c2c1C(=O)CC(C)(C)C2Br (stereo not given)	?	9%	?	30	11%
Cc1ccc(OCCn2c(=S)[nH]c3ccccc32)c(C(C)C)c1	15µM*	?	i	30	4%
O=C1CCCc2cc(S(=O)(=O)N3CCCC(C(=O)NCc4ccc(Cl)cc4)C3)ccc2N1 (stereo not given)	?	/	i	/	/
